# An excerpt weighted towards active compounds, which were near 2.3% of everything screened.
# CHRM1 agonist: human M1 muscarinic receptor agonists, primary screen, Fluo-8 calcium fluorescence, CHO-K1 cells, HTS; CHO-K1 hM1, agonist mode; 0% DMSO, 100% acetylcholine EC100; Muscarinic acetylcholine receptor M1 (Homo sapiens), P11229; activation, % at 3 µM; AID 588814, 2011; actives 0.33% (n = 360,000);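 active = activation above the run's mean compound activation plus 3 SD, cut at about 16% in these data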;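 note: peak over basal fluorescence ratio within a 140 s kinetic read after compound addition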
# Target sequence (P11229 whole entry, looked up): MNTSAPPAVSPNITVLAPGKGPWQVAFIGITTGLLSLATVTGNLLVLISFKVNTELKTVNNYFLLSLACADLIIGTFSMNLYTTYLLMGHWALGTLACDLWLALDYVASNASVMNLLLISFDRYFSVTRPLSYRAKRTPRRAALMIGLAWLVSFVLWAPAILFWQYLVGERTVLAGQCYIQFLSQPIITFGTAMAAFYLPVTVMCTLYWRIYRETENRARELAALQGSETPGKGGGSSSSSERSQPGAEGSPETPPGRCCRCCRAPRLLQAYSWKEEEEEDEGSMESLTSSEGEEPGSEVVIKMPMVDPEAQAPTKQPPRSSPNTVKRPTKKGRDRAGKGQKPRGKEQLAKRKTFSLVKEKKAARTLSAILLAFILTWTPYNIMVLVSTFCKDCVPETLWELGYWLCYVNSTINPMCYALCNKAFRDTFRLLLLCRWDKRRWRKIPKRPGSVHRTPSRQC
# M1 PAM parental: nonselective calcium activators in parental CHO-K1 cells, primary screen, counter-screen for M1 PAM project, cell-based, Fluo-8 calcium fluorescence, full deck, 1536-well; actives 0.02% (n = 360,000); ATP EC20; 0% at ATP EC20, 100% at ATP max; activation, % at 3 µM;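 active = activation above the run cutoff, the mean activation of all test compounds plus 3 SD, cut at about 40% in these data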;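 note: peak over basal fluorescence ratio in a 140 s read after ATP addition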
# M1 ag parental: counter-screen for M1 agonists: effect in parental CHO-K1 cells; AID 602248, 2012; activation, % at 3 µM; Fluo-8 calcium fluorescence; scaled to maximal ATP response, vehicle zero; actives 0.48% (n = 360,000); in the data active = activation above about 15%;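 note: untransfected CHO-K1 host cells lacking M1 receptor as counterscreen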
# CHRM1 PAM: human M1 muscarinic receptor positive allosteric modulators, primary screen, CHO-K1 cells, Fluo-8 calcium fluorescence, 1536-well | CHO-K1 hM1, ACh EC20; 0% = ACh EC20, 100% = maximal ACh | activation, % at 3 µM | actives 0.088% (n = 360,000) | AID 588819, 2011; in the data active = activation above about 19%, passing the limit was not always enough
# CHRM1 antagonist: human M1 muscarinic receptor antagonists, primary screen, CHO-K1 cells, Fluo-8 calcium fluorescence, 1536-well; inhibition, % at 3 µM; actives 1.3% (n = 360,000); Muscarinic acetylcholine receptor M1 (Homo sapiens), P11229; AID 588852, 2011; CHO-K1 hM1, ACh EC80 antagonist;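 active = percent inhibition above its own plate's cutoff, namely the mean of that plate's compound wells plus 3 SD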;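 note: peak over basal fluorescence ratio during 140 s after agonist addition; 0% = ACh EC80 plus DMSO and 100% = DMSO alone without agonist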
# CHO-K1 Ca antag: counter-screen for M1 antagonists: effect in parental CHO-K1 cells. ATP-induced calcium, Fluo-8 fluorescence. inhibition, % at 3 µM. actives 0.6% (n = 360,000). AID 602250;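 active = inhibition above a per-plate cutoff, the plate's mean sample inhibition plus 3 SD, cut at about 24% in these data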;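 note: 0% = DMSO plus EC80 ATP and 100% = DMSO alone without ATP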
# The depositor's hits bear a star; . = not tested or not shown.
SMILES,CHRM1 agonist,M1 PAM parental,M1 ag parental,CHRM1 PAM,CHRM1 antagonist,CHO-K1 Ca antag
COC(=O)C1=C(c2ccccc2)C[C@@H]2CC[C@H]1N2C,-8,18,0,-31,60*,-10
CCCCCn1c(=O)c(C(=O)NC(C)c2ccccc2)c(O)c2ccccc21 (stereo not given),0,6,1,1,-3,-5
Oc1c(Cl)cccc1Cc1cc(Cl)cc(Cl)c1O,3,-22,8,-22,41*,15
O=S(=O)(c1cc(Cl)cc(Cl)c1)N1Cc2cc(-c3cccc(F)c3)ccc2-n2nncc2C1,-4,7,0,10,-3,4
CN(C)CCSC1c2ccccc2CSc2ccccc21 (stereo not given),-8,9,3,-27,99*,-2
Cc1cc(OCC(=O)N2C[C@H]3C[C@@H](C2)c2cccc(=O)n2C3)c2c(C)cc(=O)oc2c1,-2,-3,0,12,-17,18
CCC(=O)c1c(O)n(C2CCCCCC2)c(=O)[nH]c1=O,-3,-6,0,1,-1,28*
CN1CCN(CCOC2c3ccccc3CSc3ccc(Cl)cc32)CC1 (stereo not given),-7,24,4,-23,99*,-5
Fc1ccc(NC(=S)N2Cc3ccccc3-n3nncc3C2)cc1,-2,6,0,1,-8,12
CN(C)CC(C(=O)Cc1ccccc1)c1ccccc1 (stereo not given),-4,15,0,9,-9,-2
CC1(C(=O)O)CC12c1ccccc1-c1ccccc12 (stereo not given),-4,-21,0,6,-11,2
C[N+]12CCC(CC1)C(=C(c1ccccc1)c1ccccc1)C2,-7,21,0,-25,98*,-9
CCCCn1nnnc1C(c1ccnc2ccccc12)N1CCC2(CC1)C(=O)NCN2c1ccccc1 (stereo not given),1,-6,8,-10,-1,-9
CC(C)(C)n1nnnc1C(CCc1ccccc1)N1CCC2(CC1)C(=O)NCN2c1ccccc1 (stereo not given),4,23,1,-1,-33,-24
CCOc1cc2c(cc1OCC)-n1cccc1C(c1ccc(F)cc1)NC2 (stereo not given),-7,6,5,1,3,-9
NC(Cc1ccc(F)cc1)c1csc(Nc2ncccn2)n1 (stereo not given),4,7,1,2,-7,-12
O=[N+]([O-])c1ccc(Cl)c([N+](=O)[O-])c1,10,-6,0,12,-18,-5
Cc1ccc(C[n+]2c(-c3ccc(C)cc3)cc(-c3ccc(C)cc3)cc2-c2ccc(C)cc2)cc1,2,4,14,-13,33*,17
Cc1c(CCC(=O)N2C[C@H]3C[C@@H](C2)c2cccc(=O)n2C3)c(=O)oc2c(C)c(O)ccc12,-10,11,0,0,-5,-1
CCN(CC)c1ccc(CNCCc2ccccc2F)cc1,-8,11,8,-27,56*,-9
Nc1c2c(nc3sc4c(c13)CCCC4)CCCC2,-10,13,2,-10,-3,-5
COC(=O)C1=C(C(=O)OC)SC2(S1)C(C(=O)OC)=C(C(=O)OC)Sc1c2ssc1=O,5,-4,-1,3,3,0
C#CC[N+]1(C)[C@@H]2CC[C@H]1CC(OC(=O)C(CO)c1ccccc1)C2 (stereo not given in full),-9,6,0,-31,99*,-17
O=[N+]([O-])c1cc(Cl)c(Cl)cc1Cl,-1,3,0,-14,22*,-17
OC(c1cccc(Cl)c1)(c1cccc(Cl)c1)C1CN2CCC1CC2 (stereo not given),-9,8,6,-31,99*,4

# Assay outcomes from PubChem BioAssay.
